Source: PubChem BioAssay AID493073 (Broad Institute, 2011)
Out of some 1,200 compounds screened, about 810 (68%) were called active. So high a share suggests a set chosen from earlier hits. These entries were drawn from the full list. Measured potencies and affinities stand elsewhere. Unmarked numbers belong to inactive results. No rule for the calls is given here.

Test: reducers of TRPM1 reporter luminescence, concentration series – cell-based, SK-MEL-5, cherry-picked, set 3, MITF inhibitor project, dose response (AID 493073)
Conditions: SK-MEL-5 TRPM1 promoter luciferase, 24 h; series mostly up to 35 µM; activity change, negative = inhibition: at the top concentration

In order of rising “activity change, negative = inhibition” value:
1. COC(=O)c1c(NC(=O)c2nc3ccccc3s2)sc2c1CC(C)(C)NC2(C)C  -108%
2. Cc1cc2oc3ccc(NCCC4CCCN4C)cc3c(=O)c2cc1C (stereo unspecified)  -104%
3. Cc1c(OCC(=O)NC2CC(C)(C)NC(C)(C)C2)ccc2c1oc(=O)c1ccccc12  -99.4%
4. CCN1CCN(c2ccc(S(=O)(=O)N3CCCCC3)cc2NC(=O)/C=C/c2cccc(OC)c2OC)CC1  -98%
5. Cc1c(C(=O)Nc2ccc(S(=O)(=O)N(C)C3CCN(C)CC3)cc2)oc2c(Cl)cccc12  -97.5%
6. CN(C)CCNC(=O)/C(=C/c1ccc(-c2ccc(Cl)cc2)o1)NC(=O)c1ccccc1  -96.9%
7. CCOCCCNC(=O)/C(C#N)=C/c1ccc([N+](=O)[O-])o1  -96.3%
8. Cc1ccc(NC(=O)c2cc(N3C(=O)C=CC3=O)ccc2N2CCOCC2)cc1Cl  -88.5%
9. COc1ccc(NC(=O)C2COc3ccccc3O2)cc1 (stereo unspecified)  -82.9%
10. Cc1ccc(C(CNS(=O)(=O)c2ccc(Br)cc2)N2CCN(C)CC2)cc1 (stereo unspecified)  -81.2%
11. Cn1c(/C(C#N)=C/c2ccc(-c3ccc(S(N)(=O)=O)cc3)o2)nc2ccccc21  -79.9%
12. CC(=C/c1ccco1)/C=N/N1CCN(c2ccccc2)CC1  -79.5%
13. O=C(NC1CC1)C1CCN(S(=O)(=O)c2ccc(Cl)c([N+](=O)[O-])c2)CC1  -67.9%
14. COc1c(C)cccc1C(=O)Nc1ccc(N2CCN(S(C)(=O)=O)CC2)cc1  -65.2%
15. O=C(NCCNc1ccccc1[N+](=O)[O-])c1cc(F)c(F)cc1Cl  -57.4%
16. O=C(/C=C/c1ccc2c(c1)OCCO2)c1ccccc1  -51.6%
17. O=C(Nc1ccccc1F)c1ccc2c(c1)OCO2  -47.3%
18. O=C(Cc1ccccc1)Nc1ccc(NC(=O)c2ccco2)nc1  -37.9%
19. CCN(CC(=O)Nc1ccc2c(c1)OCCO2)C(=O)c1ccc([N+](=O)[O-])s1  -34.7%
20. C(=N\Nc1cc(N2CCCCC2)ncn1)/c1ccco1  -23.1%
21. CCC1CCCCN1CCCNC(=O)c1cn(CC)c2ccc(S(=O)(=O)N(C)C3CCCCC3)cc2c1=O (stereo unspecified)  -22.7%
22. O=C(/C=C/c1ccccc1Cl)NC1CCCCC1  -21.5%
23. Cc1cccc(OCc2nc3ccccc3n2C)c1  -19.5%
24. COCc1cc(C)nc2sc(C(=O)Nc3cccc(OC)c3)c(N)c12  -17%
25. COc1ccccc1N1CCN(/N=C/c2ccc([N+](=O)[O-])cc2)CC1  -13.3%
26. COc1cccc(NC(=O)c2cnn(-c3ccccc3)c2C)c1  -9.88%
27. COc1ccc2oc(=O)c(C(=O)Nc3ccccc3C)cc2c1  -2.57%
28. O=C(Cn1nnc(-c2ccccc2Cl)n1)N1CCCCC1  -1.19%
29. CC(C)N1C(=O)S/C(=C\c2ccc(-c3ccc(Cl)c(C(=O)O)c3)o2)C1=O  7.32%
30. CC(C)C(=O)Nc1ccc2nn(-c3ccc(F)cc3)nc2c1  7.63%
31. N#Cc1cnn2cc(CCN3CCOCC3)c(-c3ccc(F)cc3)nc12  10.1%
32. O=C(CC(=O)c1ccccc1)Nc1ccccc1  12.2%
33. CS(=O)(=O)c1ccc2nc(NC(=O)c3ccccc3)sc2c1  12.7%
34. CC(C)c1ccc(C(=O)Nc2cccnc2)cc1  12.8%
35. Cc1ccccc1C(=O)O/N=C(\N)c1ccc([N+](=O)[O-])cc1  13%
36. OCC1CCCC(n2cnc3c(=S)nc[nH]c32)O1 (stereo unspecified)  13.4%
37. CN1CCN(CCCOc2ccc(-c3ccccc3)cc2)CC1  13.4%
38. CCNC(=O)CC1C(=O)N(c2ccc(F)cc2)C(=O)N1CCc1ccc(OC)cc1 (stereo unspecified)  15.2%
39. O=C(Nc1ccccc1F)C(=O)Nc1cccc2ccccc12  19.6%
40. C=CCNC(=O)c1ccc2nc(Cc3ccc(OC)cc3)oc2c1  19.8%
41. CCN(CC)C(=O)CCCOc1ccc(Cl)cc1Cl  20.3%
42. COc1ccc2oc(=N)c(C(=O)Nc3ccccc3Cl)cc2c1  21.5%
43. c1cnc(SCCOc2ccc3c(c2)CCC3)nc1  24.9%
44. CCOc1cccc(C(=O)NC2=NCCS2)c1  28%
45. Cc1ccc2oc(Nc3nc(C)c(C)c(C)n3)nc2c1  28.3%
46. COC(=O)c1ccc(/C=N/Nc2nc(C)c(C)s2)cc1  36%
47. CCCOc1ccc(-c2c(=O)n(O)c3ccccc3[n+]2[O-])cc1  37.1%
48. CCOc1ccc(C(=O)N2CCc3ccccc32)cc1  38.1%
49. Cc1ccc(NC(=O)c2cnc3ccccc3n2)cc1C  44.3%
50. O=C(NC1=NCCS1)c1ccc(Cl)c(Cl)c1  44.6%
51. Cc1nc(NCCOc2ccccc2)sc1C(=O)Nc1ccccc1  46.1%
52. COc1ccc(COC(=O)c2n[nH]c3ccccc23)cc1F  47.7%
53. CCC(=O)NCCc1nc2cc(NC(=O)c3cccc([N+](=O)[O-])c3)ccc2n1C  51.1%
54. COc1cccc(NC(=O)c2cc3ccccc3cc2OC)c1  51.2%
55. COc1ccc2c(c1OC)C(=O)N(c1ccc(C)cc1)C2  52.1%
56. COc1ccc(NC(=O)c2cc3ccccc3oc2=O)c(OC)c1  52.2%
57. Cc1ccc(C(=O)Nc2ccccc2Cl)cc1  54.6%
58. CN(C)/C=N/c1ncc(C(=O)c2ccccc2)s1  55.9%
59. O=C(Nc1ccc(-c2cn3c(n2)SCC3)cc1)c1ccco1  56%
60. O=C(Nc1ccccn1)c1ccc(Br)s1  56.3%
61. Cc1ccc(CC(=O)Nc2ccc(Cl)cn2)cc1  56.5%
62. CC(=O)COc1ccc2cc(-c3ccccc3)c(=O)oc2c1  59.7%
63. Cc1cccc(OCC(=O)Nc2cccc(O)c2)c1  60.4%
64. Cc1csc(N/N=C/c2ccc([N+](=O)[O-])cc2)n1  61%
65. O=C(/C=C/c1ccc2c(c1)OCO2)N1CCCCC1  62.1%
66. CC(=O)Oc1ccc(C)cc1-n1nc2ccccc2n1  65.9%
67. O=C(c1cc2ccccc2oc1=O)N1CCN(c2ncccn2)CC1  67.3%
68. COc1ccc(CCC(=O)N2CCc3ccccc32)cc1  67.5%
69. O=C(Nc1ccccc1Cl)Nc1cccc2cccnc12  68%
70. O=C(Nc1nnc(Cc2ccccc2)s1)c1ccccc1  68.1%
71. CC1(C)Cc2c(sc(NC(=O)Nc3ccccc3)c2C(N)=O)CO1  69.1%
72. COc1ccc(/C=C/C(=O)NC(=S)N2CCN(c3ccccc3OC)CC2)cc1  69.5%
73. Cc1ccc(OCC(=O)Nc2cccc(C)n2)c(C)c1  69.9%
74. Cc1ccc(C(=O)NC2=NCCS2)cc1Cl  71.2%
75. O=C(Nc1ccccc1)C1Cc2ccccc2CN1C(=O)c1ccco1 (stereo unspecified)  73.5%
76. COc1ccc(-c2csc(N(C)C(=O)c3ccco3)n2)cc1  74%
77. c1ccc(CSc2nnc(-c3ccco3)n2Cc2ccco2)cc1  75.4%
78. CCC(=O)Nc1cc(C(=O)OCC(=O)c2ccccc2Cl)ccc1C  76.3%
79. COc1ccc(C(=O)CN2Cc3ccccc3C2=N)cc1  76.8%
80. S=c1[nH]nc(-c2ccco2)n1/N=C/C(Cl)=C/c1ccccc1  77.9%
81. CCOC(=O)c1cc(-c2ccc(OC)cc2)n[nH]1  78%
82. Cc1csc(NC(=O)Cc2c(F)cccc2Cl)n1  78.6%
83. CS(=O)(=O)N1CCN(c2nc3ccc(Cl)cc3s2)CC1  78.7%
84. O=[N+]([O-])c1cc(C(F)(F)F)ccc1NCCc1ccccn1  80.2%
85. Cc1ccc(NC(=O)c2ccccc2)cc1  80.8%
86. CC1Cc2ccccc2N1C(=O)c1ccc(Br)o1 (stereo unspecified)  81.6%
87. Clc1ccc(-c2noc(CN3CCOCC3)n2)cc1  81.6%
88. Nc1ccccc1SC1CC(=O)N(c2ccc3c(c2)OCCO3)C1=O (stereo unspecified)  82.2%
89. CC(=O)c1sc(N/N=C\c2ccc(N(C)C)cc2)nc1C  82.6%
90. ClC1(Cl)CC1CSc1nnc(-c2ccncc2)o1 (stereo unspecified)  83%
91. N#C/C(=C\c1c[nH]c2ccccc12)C(=O)NC1CC1  85.3%
92. COc1ccc(C(=O)CCNc2ccc(F)cc2)cc1  85.6%
93. COc1ccc(N/C=C\C(=O)c2ccc3ccccc3c2)cc1  88.6%
94. CCc1nc2oc3ccc(C)cc3c(=O)c2cc1C(=O)OC  89.6%
95. Cc1[nH]nc(Nc2ccc(Br)cc2)c1[N+](=O)[O-]  91.7%
96. C/C(=N\Nc1nccnc1Cl)c1ccc(O)c(C)c1  91.9%
97. CCOc1ccc2nc(NC(=O)Cc3cccs3)sc2c1  92.9%
98. O=C(N/N=C/C=C/c1ccccc1)c1ccccn1  94.3%
99. Cc1ccc(Nc2nnc(-c3ccccc3N)o2)cc1C  94.4%
100. N/C(=N\OC(=O)c1ccc([N+](=O)[O-])cc1)c1ccc(Br)cc1  95.2%
101. COc1ccc(-c2noc(-c3cccs3)n2)cc1OC  95.4%
102. CCOC(=O)c1sc(NC(=O)Nc2ccc(Cl)cc2)nc1C  96.9%
103. COc1ccc(/C=N/Nc2ccccn2)cc1OC  97.2%
104. COc1cc(OC)cc(C(=O)Nc2ccc3c(c2)OCCO3)c1  98.8%
105. Cc1ccc(NC(=O)Cc2noc3ccccc23)cc1  101%
106. CC(=O)N(c1nnc(-c2cccc(C)c2)s1)C1CCCC1  101%
107. O=C1c2ccccc2C(=O)N1CCSc1ccccc1  102%
108. Cc1cc(N2CCOCC2)n2ncc(-c3ccccc3Cl)c2n1  102%
109. CS/C(N)=N/N=C/c1ccc2c(c1)OCO2  103%
110. O=C(c1ccc(F)cc1)N1CCC(c2ccccc2)C1 (stereo unspecified)  104%
111. COc1ccccc1N1CCN(/N=C\c2ccccc2)CC1  104%
112. CCOc1ccc(N/C=C/C(=O)c2ccc(OC)c(OC)c2)cc1  105%
113. CCOC(=O)c1ccc2nc(C)c(CCC(C)=O)c(Cl)c2c1  105%
114. COc1ccc(/C=C/c2cc(C(F)(F)F)on2)cc1  107%
115. CCCOC(=O)c1ccc(NC(=O)C2CCCO2)cc1 (stereo unspecified)  109%
116. CN(c1ccc(O)cc1)c1nc(O)c(C2=c3ccccc3=NC2=O)s1  116%
117. N#C/C(=C\c1cccs1)C(=O)NCC1CCCO1 (stereo unspecified)  116%
118. Cc1cccc(NC(=O)Cc2ccc(Br)cc2)n1  117%
119. COc1cccc(/C=N/Nc2nc3ccccc3[nH]2)c1OC  125%
120. COc1ccccc1N1CCN(/N=C/c2cccc(Cl)c2)CC1  132%
121. COc1cc2ccccc2cc1C(=O)Nc1ccc(N2CCN(C)CC2)cc1  138%
